Measurements: ChEMBL document CHEMBL1157539, “Thousands of chemical starting points for antimalarial lead identification” (Nature, 2010)

Columns and labels:
Assay type in all cases: functional
Plasmodium falciparum [1] = experiment: GSK_TCMDC: Inhibition of Plasmodium falciparum 3D7 in whole red blood cells, using parasite LDH activity as an index of growth. Test compounds present at 2uM
Plasmodium falciparum [2] = experiment: GSK_TCMDC: Inhibition of Plasmodium falciparum Dd2 in whole red blood cells, using parasite LDH activity as an index of growth. Test compounds present at 2uM
HepG2 = experiment: GSK_TCMDC: Percent inhibition of human HepG2 cell line. Test compounds present at 10uM.

Compound | Inhibition (Plasmodium falciparum [1]) | Inhibition (Plasmodium falciparum [2]) | Inhibition (HepG2)
COc1ccccc1OCCN(CC(O)COc1cccc2[nH]c3ccccc3c12)CC(O)COc1cccc2[nH]c3ccccc3c12 (stereo unspecified) | 97% | 96% | 16%
CCOc1ccc(/C=C/C(=O)Nc2cccc3c2CCN(C)C3)cc1.Cl | 92% | 3% | 0%
Cc1cc(NC(=O)NCCN2CCC(NS(=O)(=O)c3ccc(Br)cc3)C2)c2ccccc2n1.O=C(O)C(F)(F)F (stereo unspecified) | 99% | 51% | 9%
CS(=O)(=O)NCCCNCc1cccc(-c2cccc(-c3nc4cc(C(F)(F)F)ccc4[nH]3)c2)c1.O=C(O)C(F)(F)F | 99% | 100% | 17%
O=C(NC1CCCCC1)N(CCCn1ccnc1)Cc1csc(-c2ccc(CNCc3ccccc3)cc2)n1.O=C(O)C(F)(F)F | 97% | 48% | 5%
CC(C)CNCc1cccc(-c2cccc(CNCCCN3CCN(C)CC3)c2)c1.O=C(O)C(F)(F)F | 88% | 7% | 5%
Cc1cc(C)cc(Oc2c(C(F)(F)F)oc3c(CN4CC(C)OC(C)C4)c(O)ccc3c2=O)c1 (stereo unspecified) | 89% | 54% | 5%
COc1ccc(-c2nc(NC(=O)Cc3cccc(OC)c3)sc2C)cc1 | 100% | 77% | 1%
COc1cc(CNCCC(C)C)ccc1OCc1cccc(COc2ccc(CNCCC(C)C)cc2OC)c1.Cl | 99% | 20% | 97%
COc1ccc(C(=O)NC2CCN(c3ccnc4cc(Cl)ccc34)C2)cc1.O=C(O)C(F)(F)F (stereo unspecified) | 100% | 100% | 31%
CCSc1nnc(C2CCCN(CC(=O)Nc3cc(C(F)(F)F)ccc3Cl)C2)n1CC (stereo unspecified) | 99% | 96% | 0%
Br.CC1(C)NC(N)=NC(=N)N1OCCCCCCOc1ccc(Cl)c2ccccc12 | 91% | 94% | 62%
CCCc1cc(Cc2cnc(N)nc2N)ccc1OCCCCCC(=O)OCC | 97% | 1% | 0%
COc1ccc(CCNCCCCCCNCCc2ccc(Cl)cc2)c(Cl)c1OC.Cl | 100% | 4% | 88%
CS(=O)(=O)CCNCc1nc(-c2ccc3c(Nc4ccc(Oc5ccccn5)cc4)ccnc3c2)cs1 | 100% | 89% | 9%
CCCCOc1c(CCC)cc(Cc2cnc(N)nc2N)cc1CCC.Cl | 97% | 0% | 27%
O=C(CCCCCNC(=O)c1ccc(O)c(-c2cccc(C(F)(F)F)c2)c1)NCCN1CCCCC1 | 99% | 0% | 0%
Cn1nccc1C(=O)NCCNCc1cccc(-c2ccc(-c3nc4ccccc4[nH]3)s2)c1.O=C(O)C(F)(F)F | 100% | 94% | 22%
O=C(Nc1ccc2c(c1)CCC2)c1ccc(N2CCN(c3ccncc3)CC2)cc1.O=C(O)C(F)(F)F | 100% | 75% | 72%

Compound | Inhibition (Plasmodium falciparum [1]) | Inhibition (Plasmodium falciparum [2]) | Inhibition (HepG2)
COc1cc2c(cc1OC)CN(c1cc(N)c3cc(OC)c(OC)cc3n1)CC2.CS(=O)(=O)O | 100% | 99% | 23%
COc1ccccc1CNC(=O)C(=O)Nc1c(-c2ccccc2)[nH]c2ccccc12 | 99% | 91% | 0%
Cc1cccc(-c2cccc(CNc3nc(NCCc4ccc(O)cc4)nc(N4CCNCC4)n3)c2)c1.O=C(O)C(F)(F)F | 84% | 0% | 50%
O=C(NC1CCCCC1)N(Cc1cccc(-c2cccc(CNC3CCCC3)c2)c1)C1CCN(Cc2ccccc2)CC1.O=C(O)C(F)(F)F | 96% | 90% | 64%
CN1CCC(NC(=O)c2cccc(Nc3cc(Nc4cccc(Br)c4)ncn3)c2)CC1 | 94% | 6% | 25%
CC(C)(C)c1ccc(CNCC(C)(C)c2nc(-c3ccnc(N)n3)c(-c3ccc(Cl)c(O)c3)[nH]2)cc1.Cl | 100% | 54% | 28%
Cc1ccc(NC(=O)c2ccc3ncccc3c2)cc1OC1CCN(CCC(C)C)CC1.O=C(O)C(F)(F)F | 94% | 48% | 2%
COc1cccc2c(NN=Cc3cccc(F)c3)ccnc12 | 99% | 44% | 12%
CC(C)(CNCc1ccc(C(F)(F)F)cc1)c1nc(-c2ccc(Cl)c(O)c2)c(-c2ccncc2)[nH]1.Cl | 100% | 98% | 42%
O=C(/C=C/c1ccc(Cl)c(Cl)c1)NCCCCCCN1CCCN(C(=O)Nc2ccc(C(F)(F)F)cc2)CC1 | 100% | 25% | 47%
Br.COc1cc(OCCCCCCON2C(=N)N=C(N)NC2(C)C)cc(OC)c1OC | 94% | 93% | 41%
Cl.N#Cc1ccc2c(c1)CCN(CCC1CCC(NC(=O)c3cc4ccc(Cl)cc4[nH]3)CC1)C2 (stereo unspecified) | 100% | 0% | 5%
N#Cc1ccc(N/C(=N\c2ccccc2Cl)NC2CCN(Cc3ccccc3)CC2)c(O)c1 | 100% | 97% | 31%
CCOc1ccc(C2CCN(CCCCNC(=O)c3ccc(NC(=O)c4ccc(Cl)cc4)cc3)CC2)c(CC)c1 | 100% | 64% | 44%
CCCN(CCC)CCCN(CCCN(CCC)CCC)c1cc(C)nc(Nc2ccc(Cl)cc2)n1.Cl | 100% | 100% | 34%
O=C(Nc1cccc(-c2cccc(-c3ccc(F)cc3)n2)c1)c1ccc([N+](=O)[O-])o1 | 99% | 42% | 100%
CCCN(Cc1nnc(-c2cccs2)o1)C(=O)CSc1nnnn1-c1ccc(C)c(C)c1 | 96% | 80% | 0%
Cc1cccc2nc(-c3ccc(-c4ccc(CN5CCN(c6ccncc6)CC5)cc4)s3)[nH]c12.O=C(O)C(F)(F)F | 100% | 98% | 85%
CC(C)NCc1ccc(-c2cccc(NC(=O)c3ccc(Cl)cc3)c2)cc1.O=C(O)C(F)(F)F | 100% | 82% | 20%

Compound | Inhibition (Plasmodium falciparum [1]) | Inhibition (Plasmodium falciparum [2]) | Inhibition (HepG2)
Cc1cc(NC2CCN(CC3CCCCC3)CC2)nc(Nc2ccccc2Cl)n1 | 100% | 31% | 28%
CCn1c(=O)c(C(=O)Nc2cc(Cl)c(OC)cc2OC)nc2ccccc21 | 86% | 84% | 19%
COc1ccc(CCC(C)N2CC(N)C(c3cn(C)c4cnccc34)C2)cc1.Cl (stereo unspecified) | 98% | 0% | 5%
CC(=O)c1ccccc1C(=O)N1CCOc2ccc(C(O)C(c3ccccc3)c3ccccc3)cc2C1 (stereo unspecified) | 96% | 98% | 10%
CC(=O)Nc1ccc(C(=O)Nc2ccc(-c3csc(-c4nc5ccccc5[nH]4)c3)cc2)cn1 | 93% | 0% | 11%
FC(F)(F)c1ccc2[nH]c(-c3ccc(-c4cccc(CNCCN5CCNCC5)c4)s3)nc2c1.O=C(O)C(F)(F)F | 91% | 39% | 22%
Br.N=C(N)Nc1nc(-c2cc(NC(=O)C(F)(F)F)cc([N+](=O)[O-])c2)cs1 | 98% | 51% | 7%
Cc1cccc2nc(-c3cccc(-c4ccc(NC(=O)c5c[nH]cn5)cc4)c3)[nH]c12 | 100% | 48% | 8%
C=C(C)C1CC=C(CN2CCC(N3CCc4cc(NC(=O)c5cc(C)on5)ccc43)C2)CC1 (stereo unspecified) | 90% | 95% | 26%
Cc1cccc(C)c1N1CCN(C2CCC(NC(=O)c3cc4ccccc4[nH]3)CC2)CC1 (stereo unspecified) | 100% | 64% | 31%
COc1cc(OC)cc(-c2nn(-c3ccc([N+](=O)[O-])cc3C#N)c(=S)n2CC2CCCO2)c1 (stereo unspecified) | 98% | 75% | 9%
CC1(C)CCCN(Cc2c(O)ccc3c(O)c(-c4nc5ccccc5s4)c(=N)oc23)C1 | 100% | 100% | 20%
COc1ccc2ncc(F)c(CCN3CC(O)C(CNCc4ccccc4)C3)c2n1.Cl (stereo unspecified) | 89% | 22% | 19%
Cc1cc(N[C@@H](CC(C)C)C(=O)Nc2ccccc2)nc(NCc2ccccc2C)n1.O=C(O)C(F)(F)F | 100% | 81% | 21%
COc1cc2c(cc1C(F)(F)F)N(C(=O)Nc1cc(F)cc(-c3cccnn3)c1)CC2 | 90% | 34% | 21%
CCCN(Cc1ccc(OCC)cc1)Cc1cc(=O)c2cc(Cl)ccc2[nH]1 | 82% | 82% | 47%
FC(F)(F)c1ccc2[nH]c(-c3ccc(-c4cccc(CNCc5ccccc5)c4)s3)nc2c1.O=C(O)C(F)(F)F | 100% | 83% | 15%
Cc1ccc(Nc2ccnc(Nc3ccc(C)c(F)c3)n2)cc1O.Cl | 100% | 27% | 4%
O=C(/C=C/c1ccc(Cl)c(Cl)c1)NCCCCCN1CCCN(C(=O)Nc2ccc([N+](=O)[O-])cc2)CC1 | 97% | 28% | 32%
